# Article PMC7862700, “An all-to-all approach to the identification of sequence-specific readers for epigenetic DNA modifications on cytosine”
# Key:
# Experiment in all cases: DAPPL (digital affinity profiling via proximity ligation, sequencing); 10 mM Tris-HCl pH 7.5, 50 mM NaCl, 1 mM DTT, 4% glycerol, room temperature, 30 min; GST-TFs on glutathione beads, 16-mer random dsDNA library, 0.1% formaldehyde crosslink after washing; high values mean tight binding
# FLI1 = molecular target: T1, FLI1 (Homo sapiens, UniProt Q01543 1-452); conditions: protein: recombinant; tags: N-terminal GST; dsDNA, one strand shown
# T1 sequence: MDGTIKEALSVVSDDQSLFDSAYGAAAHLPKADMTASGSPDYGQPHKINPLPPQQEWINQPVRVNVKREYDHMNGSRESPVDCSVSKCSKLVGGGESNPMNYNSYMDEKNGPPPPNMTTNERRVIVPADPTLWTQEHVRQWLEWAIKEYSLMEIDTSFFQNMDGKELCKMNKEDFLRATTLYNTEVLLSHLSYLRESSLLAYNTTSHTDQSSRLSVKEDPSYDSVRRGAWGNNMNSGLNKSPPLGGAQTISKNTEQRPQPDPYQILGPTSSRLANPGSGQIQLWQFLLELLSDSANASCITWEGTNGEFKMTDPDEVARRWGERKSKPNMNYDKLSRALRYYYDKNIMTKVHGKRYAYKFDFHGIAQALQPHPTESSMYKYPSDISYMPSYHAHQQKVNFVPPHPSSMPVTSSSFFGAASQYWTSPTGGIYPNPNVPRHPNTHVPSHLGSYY
# Method in brief: (§1)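 GST fusions of human transcription factors were expressed in yeast and captured with glutathione beads. Once given DNA barcodes and pooled alongside a tag-only sample, they were incubated for 30 min at room temperature with 200 nmole of a random double-stranded 16-mer DNA library in Tris/NaCl/DTT/glycerol buffer, then washed, crosslinked (0.1% formaldehyde), proximity-ligated, PCR-amplified and sequenced on an Illumina NextSeq500. The binding signal of each hexamer is its read frequency for a factor divided by its frequency for the tag-only sample.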
# ELK1 = molecular target: T2, ELK1 (Homo sapiens, UniProt P19419 1-428); conditions: protein: recombinant; tags: N-terminal GST; dsDNA, one strand shown
# T2 sequence: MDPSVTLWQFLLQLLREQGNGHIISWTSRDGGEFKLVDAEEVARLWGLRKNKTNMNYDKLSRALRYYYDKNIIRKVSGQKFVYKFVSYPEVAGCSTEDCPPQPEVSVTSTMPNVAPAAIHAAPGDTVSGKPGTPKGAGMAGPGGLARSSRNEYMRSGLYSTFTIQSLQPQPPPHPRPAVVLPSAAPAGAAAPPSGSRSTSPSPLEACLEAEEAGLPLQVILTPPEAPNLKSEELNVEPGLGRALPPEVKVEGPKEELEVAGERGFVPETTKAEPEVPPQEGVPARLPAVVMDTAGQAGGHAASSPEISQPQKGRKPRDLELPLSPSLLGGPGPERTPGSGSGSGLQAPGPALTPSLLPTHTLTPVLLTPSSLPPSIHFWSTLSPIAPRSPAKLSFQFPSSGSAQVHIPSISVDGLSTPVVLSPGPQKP
# Method in brief: as §1
# GABPA = molecular target: T3, GABPA (Homo sapiens, UniProt Q06546 1-454); conditions: protein: recombinant; tags: N-terminal GST; dsDNA, one strand shown
# T3 sequence: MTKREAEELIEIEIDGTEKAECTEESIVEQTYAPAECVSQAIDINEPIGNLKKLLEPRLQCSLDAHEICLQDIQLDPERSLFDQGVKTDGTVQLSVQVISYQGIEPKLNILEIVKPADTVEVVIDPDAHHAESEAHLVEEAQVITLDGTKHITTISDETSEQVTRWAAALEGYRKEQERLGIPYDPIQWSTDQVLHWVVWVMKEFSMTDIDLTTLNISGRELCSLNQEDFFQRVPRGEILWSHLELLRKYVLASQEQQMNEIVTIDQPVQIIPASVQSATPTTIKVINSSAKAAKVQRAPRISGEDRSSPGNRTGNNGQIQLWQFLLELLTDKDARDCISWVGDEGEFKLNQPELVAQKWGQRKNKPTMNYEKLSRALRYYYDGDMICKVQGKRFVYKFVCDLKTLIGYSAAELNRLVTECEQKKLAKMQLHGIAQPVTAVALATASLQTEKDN
# Method in brief: as §1
# ERG = molecular target: T4, ERG (Homo sapiens, UniProt P11308 1-479); conditions: protein: recombinant; tags: N-terminal GST; dsDNA, one strand shown
# T4 sequence: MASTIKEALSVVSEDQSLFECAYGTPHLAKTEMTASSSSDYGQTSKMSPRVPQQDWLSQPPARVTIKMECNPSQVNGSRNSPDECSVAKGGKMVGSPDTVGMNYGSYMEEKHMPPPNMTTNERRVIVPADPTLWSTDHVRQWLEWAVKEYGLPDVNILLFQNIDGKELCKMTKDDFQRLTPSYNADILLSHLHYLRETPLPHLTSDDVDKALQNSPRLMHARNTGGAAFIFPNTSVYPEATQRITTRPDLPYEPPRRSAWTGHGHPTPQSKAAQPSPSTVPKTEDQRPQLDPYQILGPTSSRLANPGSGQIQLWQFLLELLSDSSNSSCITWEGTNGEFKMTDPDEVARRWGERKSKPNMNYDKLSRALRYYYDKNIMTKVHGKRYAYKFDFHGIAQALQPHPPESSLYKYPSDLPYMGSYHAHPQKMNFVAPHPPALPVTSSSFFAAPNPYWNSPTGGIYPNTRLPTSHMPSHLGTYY
# Method in brief: as §1
# ELF1 = ELF1 (Homo sapiens, UniProt P32519 1-619); conditions: protein: recombinant; tags: N-terminal GST; dsDNA, one strand shown
# Chain of ELF1 (P32519 whole entry): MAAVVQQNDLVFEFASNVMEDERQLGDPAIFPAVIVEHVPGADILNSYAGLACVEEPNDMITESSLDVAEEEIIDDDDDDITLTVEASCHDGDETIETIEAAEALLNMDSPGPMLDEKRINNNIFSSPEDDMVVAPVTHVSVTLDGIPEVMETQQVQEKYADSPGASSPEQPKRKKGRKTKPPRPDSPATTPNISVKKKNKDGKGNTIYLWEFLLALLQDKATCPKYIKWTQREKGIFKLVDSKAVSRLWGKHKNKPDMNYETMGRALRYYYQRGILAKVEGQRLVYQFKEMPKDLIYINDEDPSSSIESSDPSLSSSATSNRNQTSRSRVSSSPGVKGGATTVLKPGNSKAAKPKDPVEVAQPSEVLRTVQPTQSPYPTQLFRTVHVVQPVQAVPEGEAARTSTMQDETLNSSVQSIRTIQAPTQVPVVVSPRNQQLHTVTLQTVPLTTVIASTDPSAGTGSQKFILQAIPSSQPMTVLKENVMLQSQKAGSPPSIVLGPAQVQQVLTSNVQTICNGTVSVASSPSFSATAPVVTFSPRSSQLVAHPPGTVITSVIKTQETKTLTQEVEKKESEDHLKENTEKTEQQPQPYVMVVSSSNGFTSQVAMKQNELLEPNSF
# Method in brief: as §1
# EHF = molecular target: T5, EHF (Homo sapiens, UniProt Q9NZC4 1-300); conditions: protein: recombinant; tags: N-terminal GST; dsDNA, one strand shown
# T5 sequence: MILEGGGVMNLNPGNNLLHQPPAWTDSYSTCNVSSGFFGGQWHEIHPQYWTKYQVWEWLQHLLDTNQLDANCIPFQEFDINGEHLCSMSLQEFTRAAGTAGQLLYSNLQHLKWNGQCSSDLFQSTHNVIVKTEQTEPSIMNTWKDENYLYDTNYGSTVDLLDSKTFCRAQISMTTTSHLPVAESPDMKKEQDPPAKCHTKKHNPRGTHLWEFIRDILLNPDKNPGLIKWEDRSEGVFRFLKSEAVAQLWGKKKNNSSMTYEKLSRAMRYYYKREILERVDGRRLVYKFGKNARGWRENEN
# Method in brief: as §1
# SPI1 = SPI1 (Homo sapiens, UniProt P17947 1-270); conditions: protein: recombinant; tags: N-terminal GST; dsDNA, one strand shown
# Method in brief: as §1
# SPIB = SPIB (Homo sapiens, UniProt Q01892 1-262); conditions: protein: recombinant; tags: N-terminal GST; dsDNA, one strand shown
# Chain of SPIB (Q01892 whole entry): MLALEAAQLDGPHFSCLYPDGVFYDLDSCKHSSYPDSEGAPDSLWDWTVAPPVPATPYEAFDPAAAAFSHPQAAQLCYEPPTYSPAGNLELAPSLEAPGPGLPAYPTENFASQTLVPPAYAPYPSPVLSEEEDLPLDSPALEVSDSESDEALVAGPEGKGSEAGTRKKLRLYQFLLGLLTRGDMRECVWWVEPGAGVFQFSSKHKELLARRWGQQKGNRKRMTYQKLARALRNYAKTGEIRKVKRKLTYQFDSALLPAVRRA
# Method in brief: as §1
# ELK3 = molecular target: T6, ELK3 (Homo sapiens, UniProt P41970 1-407); conditions: protein: recombinant; tags: N-terminal GST; dsDNA, one strand shown
# T6 sequence: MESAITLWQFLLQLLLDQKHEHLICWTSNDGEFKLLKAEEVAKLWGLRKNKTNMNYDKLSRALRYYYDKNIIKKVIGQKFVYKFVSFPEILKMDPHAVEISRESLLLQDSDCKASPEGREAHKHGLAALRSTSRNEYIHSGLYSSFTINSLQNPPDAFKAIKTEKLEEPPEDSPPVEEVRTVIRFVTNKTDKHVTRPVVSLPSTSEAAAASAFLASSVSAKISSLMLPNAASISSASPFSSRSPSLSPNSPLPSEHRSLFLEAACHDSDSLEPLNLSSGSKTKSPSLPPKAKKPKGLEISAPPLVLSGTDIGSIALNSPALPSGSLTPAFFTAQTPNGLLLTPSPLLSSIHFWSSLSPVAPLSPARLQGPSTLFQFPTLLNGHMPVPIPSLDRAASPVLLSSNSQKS
# Method in brief: as §1
# FEV = molecular target: T7, FEV (Homo sapiens, UniProt Q99581 1-238); conditions: protein: recombinant; tags: N-terminal GST; dsDNA, one strand shown
# T7 sequence: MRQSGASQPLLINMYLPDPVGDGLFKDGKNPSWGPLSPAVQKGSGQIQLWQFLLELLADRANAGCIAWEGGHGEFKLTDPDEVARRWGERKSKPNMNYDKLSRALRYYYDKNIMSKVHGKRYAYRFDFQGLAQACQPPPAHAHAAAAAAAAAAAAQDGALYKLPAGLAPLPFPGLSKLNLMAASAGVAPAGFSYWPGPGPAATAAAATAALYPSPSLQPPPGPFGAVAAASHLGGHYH
# Method in brief: as §1
# ETV5 = ETV5 (Homo sapiens, UniProt P41161 1-510); conditions: protein: recombinant; tags: N-terminal GST; dsDNA, one strand shown
# Chain of ETV5 (P41161 whole entry): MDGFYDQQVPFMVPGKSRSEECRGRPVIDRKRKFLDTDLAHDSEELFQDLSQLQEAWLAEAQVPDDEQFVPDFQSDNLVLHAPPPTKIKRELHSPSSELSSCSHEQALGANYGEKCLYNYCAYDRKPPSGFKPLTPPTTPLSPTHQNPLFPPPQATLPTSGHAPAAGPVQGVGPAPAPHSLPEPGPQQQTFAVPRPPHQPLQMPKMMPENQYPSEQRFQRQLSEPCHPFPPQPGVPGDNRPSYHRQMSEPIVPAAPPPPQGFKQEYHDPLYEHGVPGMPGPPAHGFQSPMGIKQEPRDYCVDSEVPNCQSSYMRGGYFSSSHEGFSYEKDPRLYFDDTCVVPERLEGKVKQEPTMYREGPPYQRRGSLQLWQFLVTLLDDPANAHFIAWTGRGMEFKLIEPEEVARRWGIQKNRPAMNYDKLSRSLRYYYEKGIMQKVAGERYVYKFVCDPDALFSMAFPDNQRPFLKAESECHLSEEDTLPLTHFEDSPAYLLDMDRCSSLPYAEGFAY
# Method in brief: as §1
# HSF1 = HSF1 (Homo sapiens, UniProt Q00613 1-529); conditions: protein: recombinant; tags: N-terminal GST; chain copies: 3; dsDNA, one strand shown
# Chain of HSF1 (Q00613 whole entry): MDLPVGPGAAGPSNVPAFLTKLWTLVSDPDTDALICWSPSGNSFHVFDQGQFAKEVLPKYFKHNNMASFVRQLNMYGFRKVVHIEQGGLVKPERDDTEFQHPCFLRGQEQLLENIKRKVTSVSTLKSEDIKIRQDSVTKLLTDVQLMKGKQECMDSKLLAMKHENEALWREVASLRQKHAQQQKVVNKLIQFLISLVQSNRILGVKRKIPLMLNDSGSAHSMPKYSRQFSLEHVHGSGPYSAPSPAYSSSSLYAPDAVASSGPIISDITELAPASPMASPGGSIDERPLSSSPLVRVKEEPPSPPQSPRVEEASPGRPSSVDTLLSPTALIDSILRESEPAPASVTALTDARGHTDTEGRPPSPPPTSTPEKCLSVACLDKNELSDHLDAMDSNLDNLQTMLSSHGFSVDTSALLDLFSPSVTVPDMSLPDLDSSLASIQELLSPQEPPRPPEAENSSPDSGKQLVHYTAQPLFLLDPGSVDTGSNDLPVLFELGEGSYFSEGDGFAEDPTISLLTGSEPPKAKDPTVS
# Method in brief: as §1
# SPIC = molecular target: T8, SPIC (Homo sapiens, UniProt Q8N5J4 1-248); conditions: protein: recombinant; tags: N-terminal GST; dsDNA, one strand shown
# T8 sequence: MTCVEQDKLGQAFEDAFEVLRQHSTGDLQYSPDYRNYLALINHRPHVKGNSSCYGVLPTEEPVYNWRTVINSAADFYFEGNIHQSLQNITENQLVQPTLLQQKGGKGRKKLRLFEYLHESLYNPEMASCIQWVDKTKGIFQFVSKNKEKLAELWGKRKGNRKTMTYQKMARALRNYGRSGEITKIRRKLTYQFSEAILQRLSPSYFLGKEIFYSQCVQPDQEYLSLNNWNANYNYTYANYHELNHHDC
# Method in brief: as §1
# ELF4 = ELF4 (Homo sapiens, UniProt Q99607 1-663); conditions: protein: recombinant; tags: N-terminal GST; dsDNA, one strand shown
# Chain of ELF4 (Q99607 whole entry): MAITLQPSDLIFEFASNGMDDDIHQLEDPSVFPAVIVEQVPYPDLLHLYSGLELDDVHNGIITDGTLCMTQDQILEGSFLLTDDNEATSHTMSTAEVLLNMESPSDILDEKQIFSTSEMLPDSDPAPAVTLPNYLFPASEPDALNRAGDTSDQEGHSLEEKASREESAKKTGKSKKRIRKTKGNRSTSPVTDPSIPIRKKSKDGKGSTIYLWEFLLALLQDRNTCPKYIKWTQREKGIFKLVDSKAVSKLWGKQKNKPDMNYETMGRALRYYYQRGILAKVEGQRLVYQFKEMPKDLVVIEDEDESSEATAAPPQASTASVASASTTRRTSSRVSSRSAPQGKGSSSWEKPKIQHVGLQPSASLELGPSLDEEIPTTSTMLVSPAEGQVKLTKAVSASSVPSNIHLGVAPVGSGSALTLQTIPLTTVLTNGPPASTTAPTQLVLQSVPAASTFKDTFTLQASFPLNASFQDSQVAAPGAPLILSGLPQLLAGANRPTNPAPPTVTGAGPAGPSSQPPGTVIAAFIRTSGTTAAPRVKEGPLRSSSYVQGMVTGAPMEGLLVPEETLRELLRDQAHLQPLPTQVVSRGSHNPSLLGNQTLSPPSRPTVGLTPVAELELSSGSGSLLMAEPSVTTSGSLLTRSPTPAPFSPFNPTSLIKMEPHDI
# Method in brief: as §1
# ELK4 = molecular target: T9, ELK4 (Homo sapiens, UniProt P28324-2 1-405); conditions: protein: recombinant; tags: N-terminal GST; dsDNA, one strand shown
# T9 sequence: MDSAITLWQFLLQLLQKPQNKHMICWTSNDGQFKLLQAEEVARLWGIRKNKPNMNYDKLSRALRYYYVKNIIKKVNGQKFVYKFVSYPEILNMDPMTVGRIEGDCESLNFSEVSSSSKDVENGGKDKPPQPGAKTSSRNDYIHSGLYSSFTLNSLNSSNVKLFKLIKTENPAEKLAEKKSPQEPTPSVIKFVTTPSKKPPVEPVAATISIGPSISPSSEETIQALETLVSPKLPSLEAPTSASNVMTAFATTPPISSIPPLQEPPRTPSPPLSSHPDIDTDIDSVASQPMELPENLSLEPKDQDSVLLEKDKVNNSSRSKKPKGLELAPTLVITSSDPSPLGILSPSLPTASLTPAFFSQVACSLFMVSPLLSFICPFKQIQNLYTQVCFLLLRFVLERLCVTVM
# Method in brief: as §1
# ETV2 = molecular target: T10, ETV2 (Homo sapiens, UniProt O00321 1-342); conditions: protein: recombinant; tags: N-terminal GST; dsDNA, one strand shown
# T10 sequence: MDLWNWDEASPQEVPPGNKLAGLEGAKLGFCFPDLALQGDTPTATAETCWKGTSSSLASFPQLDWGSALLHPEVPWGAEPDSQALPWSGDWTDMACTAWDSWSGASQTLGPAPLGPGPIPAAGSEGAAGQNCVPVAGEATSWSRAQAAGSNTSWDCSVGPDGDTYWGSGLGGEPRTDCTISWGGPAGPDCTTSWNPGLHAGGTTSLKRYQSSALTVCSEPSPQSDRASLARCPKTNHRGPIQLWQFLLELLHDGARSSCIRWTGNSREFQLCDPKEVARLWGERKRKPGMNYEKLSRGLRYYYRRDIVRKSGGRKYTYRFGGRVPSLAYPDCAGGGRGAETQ
# Method in brief: as §1
# ELF3 = molecular target: T11, ELF3 (Homo sapiens, UniProt P78545 1-371); conditions: protein: recombinant; tags: N-terminal GST; dsDNA, one strand shown
# T11 sequence: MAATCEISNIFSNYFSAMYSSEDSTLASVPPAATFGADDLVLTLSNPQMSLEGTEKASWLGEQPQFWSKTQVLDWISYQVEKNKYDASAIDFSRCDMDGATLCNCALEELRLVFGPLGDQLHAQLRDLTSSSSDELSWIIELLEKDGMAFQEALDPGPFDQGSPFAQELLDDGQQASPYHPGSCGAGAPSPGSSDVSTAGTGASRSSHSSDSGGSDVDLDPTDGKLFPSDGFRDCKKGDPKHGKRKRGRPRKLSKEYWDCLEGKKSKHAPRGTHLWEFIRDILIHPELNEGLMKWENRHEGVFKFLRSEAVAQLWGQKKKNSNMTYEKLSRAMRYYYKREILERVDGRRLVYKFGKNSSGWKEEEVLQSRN
# Method in brief: as §1
# ETV1 = ETV1 (Homo sapiens, UniProt P50549 1-477); conditions: protein: recombinant; tags: N-terminal GST; dsDNA, one strand shown
# Chain of ETV1 (P50549 whole entry): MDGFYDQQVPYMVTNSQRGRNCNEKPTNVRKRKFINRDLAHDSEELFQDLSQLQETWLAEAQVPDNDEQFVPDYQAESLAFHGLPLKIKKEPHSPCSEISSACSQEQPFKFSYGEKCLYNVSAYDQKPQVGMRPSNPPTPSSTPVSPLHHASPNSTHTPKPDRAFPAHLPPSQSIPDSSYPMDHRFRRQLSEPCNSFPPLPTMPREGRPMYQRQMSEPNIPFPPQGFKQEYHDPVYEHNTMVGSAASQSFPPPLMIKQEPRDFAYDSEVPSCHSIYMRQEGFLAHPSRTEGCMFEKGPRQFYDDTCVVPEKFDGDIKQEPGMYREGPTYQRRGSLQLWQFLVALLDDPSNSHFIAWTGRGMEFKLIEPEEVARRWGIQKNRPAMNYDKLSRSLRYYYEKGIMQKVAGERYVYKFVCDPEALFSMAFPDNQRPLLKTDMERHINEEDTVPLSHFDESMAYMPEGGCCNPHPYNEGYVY
# Method in brief: as §1
sequence,measurement,setting,value
TGACCA,binding signal,FLI1,"1.25 fold enrichment (6-mer frequency, TF over GST control)"
same,binding signal,ELK1,"1.32 fold enrichment (6-mer frequency, TF over GST control)"
same,binding signal,GABPA,"1.33 fold enrichment (6-mer frequency, TF over GST control)"
same,binding signal,ERG,"1.15 fold enrichment (6-mer frequency, TF over GST control)"
same,binding signal,ELF1,"1.29 fold enrichment (6-mer frequency, TF over GST control)"
same,binding signal,EHF,"1.33 fold enrichment (6-mer frequency, TF over GST control)"
same,binding signal,SPI1,"1.25 fold enrichment (6-mer frequency, TF over GST control)"
same,binding signal,SPIB,"1.21 fold enrichment (6-mer frequency, TF over GST control)"
same,binding signal,ELK3,"1.45 fold enrichment (6-mer frequency, TF over GST control)"
same,binding signal,FEV,"1.22 fold enrichment (6-mer frequency, TF over GST control)"
same,binding signal,ETV5,"1.23 fold enrichment (6-mer frequency, TF over GST control)"
same,binding signal,HSF1,"1.05 fold enrichment (6-mer frequency, TF over GST control)"
same,binding signal,SPIC,"1.06 fold enrichment (6-mer frequency, TF over GST control)"
same,binding signal,ELF4,"1.29 fold enrichment (6-mer frequency, TF over GST control)"
same,binding signal,ELK4,"1.29 fold enrichment (6-mer frequency, TF over GST control)"
same,binding signal,ETV2,"1.17 fold enrichment (6-mer frequency, TF over GST control)"
same,binding signal,ELF3,"1.11 fold enrichment (6-mer frequency, TF over GST control)"
same,binding signal,ETV1,"1.21 fold enrichment (6-mer frequency, TF over GST control)"
